# Data: PubChem BioAssay (NCI)
# Values joined by “and” are separate entries in the source; they are usually repeats but may differ in a detail not shown here. Equal entries are not always repeated. About 83,000 compounds went through this panel and 20% of them were active in at least one assay; those are over-represented in the sample as a whole.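 Note: values are percent growth. 100 is the growth of untreated cells, values between 100 and 0 indicate rising inhibition; between -100 and 0 indicates cell death.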 Active and inactive are the calls of the source.
# System: MDA-MB-468 breast
# Assay: NCI-60 one-dose screen, 48 h (100 = growth as untreated, 0 = no growth, -100 = all killed)
# Conditions: 10 µM unless noted
# Description: Growth inhibition of the MDA-MB-468 human Breast tumor cell line is measured as a screen for anti-cancer activity. Cells are grown in 96 well plates and exposed to the test compound for 48 hours. Compounds are tested at a single concentration, which is 10^-5 M for most compounds. The reported endpoint is percent growth (GI% or GIPRCNT), where numbers from 0 - 100% represent growth inhibition, and numbers from -100% - 0 represent cell death. For example, a value of 40 represents 60% growth inhibition. A value of 0 means no net growth occurred over the course of the experiment. A value of -40 indicates 40% of cells at the beginning of the experiment died by the end of the experiment. A value of -100 means all cells are dead at the end of the experiment.
# NCI-60 Human Tumor Cell Lines Screen was performed using the standard one-dose NCI protocol, which is described in more detail at https://dtp.cancer.gov/discovery_development/nci-60/default.htm.
# Compounds with GIPRCNT values below 10 were considered active. Activity score was based on GIPRCNT using the following formula: […]
# Score is 0 for GIPRCNT values of 100 or above, 50 for GIPRCNT values of 0, and 100 for GIPRCNT values of -100.
row,Compound,growth
1,CCOC(=O)c1c2c(c(C)n1Cc1ccc(OC)cc1)-c1oncc1CC2,97.8% (inactive)
2,COS(=O)(=O)CCN(CCOS(C)(=O)=O)S(C)(=O)=O,104% (inactive)
3,COc1ccc(C(=O)Cn2cnc3c(Nc4cc(C(=O)Nc5ccc(N6CCN(CCO)CC6)cc5)ccc4C)ncnc32)cc1,114% (inactive)
4,C[C@H](NC(=O)c1snnc1C1CC1)c1c(F)cccc1Cl,99.4% (inactive)
5,Cc1nc2ncc(-c3ccc4ncnc(NCc5ccccc5)c4c3)cc2[nH]1,11.1% (inactive)
6,COc1ccc(C(=O)N2N=C(c3ccc(Br)cc3)CC2c2cn(-c3ccccc3)nc2-c2ccccc2)cc1 (stereo not given),69% (inactive)
7,O=C(Cn1ccnc1)Nc1ccc(-c2nc3ccccc3s2)cc1,0.748% (active)
8,CCCOc1nc(SCCC)nc2c1cnn2-c1ccccc1,106% (inactive)
9,COc1ccc(-c2nc(SCC(=O)Nc3nc4ccc(C)cc4s3)[nH]c(=O)c2C#N)cc1OC,100% (inactive)
10,CC1=Nc2cnc(Nc3ccc(OCCN4CCCC4)cc3)nc2Nc2ccccc21,57% (inactive)
11,O=[N+]([O-])c1ccc2c(c1)Cc1ccccc1-2,84.1% (inactive)
12,CCCCN1C(=O)CC(SC2CC(=O)N(CCCC)C2=O)C1=O (stereo not given),105% (inactive)
13,C=C(C)[C@@H]1CC[C@]2(C)[C@H](CC=C3[C@@H]4[C@H](C)[C@@H](C)CC[C@]4(CO)CC[C@]32C)[C@@]1(C)CCCN,-54.7% (active)
14,C=C1c2c(C)nn(-c3ccc(N)cc3)c2N(C)C23CC1C1(C)c4c(C)nn(-c5ccc(N)cc5)c4N(C)C(C)(CC12)C3 (stereo not given),59.5% (inactive)
15,N#Cc1c(-c2ccco2)nc2c(c(-c3ccccc3)nn2-c2ccccc2)c1-c1ccc(O)cc1,92.4% (inactive)
16,CCOC(=O)c1c(Nc2ccccc2)nn2c(-c3ccccc3)ccnc12,98% (inactive)
17,Cc1cc(-c2ccccc2)cc(SC#N)[n+]1[O-],34.8% (inactive)
18,CCCCNC(=O)Oc1ccc(/C(=C(/CC)Cc2ccccc2)c2ccc(OCCCN(C)C)cc2)cc1,72.9% (inactive)
19,COc1ccc(C2C(c3nn[nH]n3)=C(N)Oc3c2ccc2ccccc32)cc1 (stereo not given),43.8% (inactive)
20,Cc1ccc(S(=O)(=O)Nc2cccc3[nH]c(C(F)(F)F)nc23)cc1,5.86% (active)

row,Compound,growth
1,CSc1nc(-c2cccs2)c2c(N)[nH]nc2n1,117% (inactive)
2,CC(=O)Nc1ccc(C(=O)CCl)cc1,8.65% (active)
3,CN(C)CN1CCN(c2ccc3nc(-c4ccc5nc(-c6ccc(C(F)(F)F)cc6)[nH]c5c4)[nH]c3c2)CC1,13.7% (inactive)
4,CCN1CCN(c2cc(C(=O)Nc3nc4ccc(Oc5ccnc(C(=O)NC)c5)cc4s3)cc(C(F)(F)F)c2)CC1,43.3% (inactive)
5,S=c1ccc2ccccc2[nH]1,98% (inactive) and 116% (inactive)
6,CC(O)c1ncc(/C=C2\SC(=S)N(Cc3ccccc3)C2=O)s1 (stereo not given),65.6% (inactive)
7,CCN1CCN(c2nc(NNC(=O)c3ccc(OC)cc3)nc(N3CCN(C(c4ccccc4)c4ccccc4)CC3)n2)CC1,10.7% (inactive)
8,C[C@@H](Nc1c(C#N)cnc2ccc(-c3cnc(N)nc3)cc12)c1ccccc1,-8.47% (active)
9,COc1cc(/C=C/C(=O)N2CCN(C(=O)/C=C/c3cc(OC)c(OC)c(OC)c3)CC2)cc(OC)c1OC,102% (inactive)
10,C/C=C/C1OC23CCCCC2C(C#N)(C(=N)O3)C1(C#N)C#N (stereo not given),77.7% (inactive)
11,O=c1cc(CSc2nnc(-c3ccccc3)n2-c2ccc(F)cc2)c2ccc3ccccc3c2o1,93.2% (inactive)
12,Cc1ccc(/C=N/NC(N)=S)s1,101% (inactive)
13,COc1cc(/C=C/C(=O)c2ccc(Cl)cc2)cc(CN2CCCCC2)c1O,93.2% (inactive)
14,COc1ccc2c(c1)c(-c1nc(-c3c[nH]c4ncccc34)cs1)cn2CCN,1.91% (active)
15,CN1CCN(Cc2ccc(NC(=O)c3[nH]ncc3Nc3ncnc4c3CCC4)cc2)CC1,9.05% (active)
16,COC12C=C/C(=C(/C(=O)OCc3csc(SC)n3)C(=O)CCCCCCCCC3(OC)C=C/C(=C(/C(=O)OCc4cnc(SC)s4)C(=O)CCCCCCCC1)O3)O2 (stereo not given),29.5% (inactive)
17,C=C1SC(=Nc2c(C)cccc2C)N(c2nc(Cl)nc(Cl)n2)C12CCCCC2,101% (inactive)
18,Cn1c(=O)c2c(nc3n2CCN(CCc2ccc(OCCN4CCOCC4)cc2)C3)n(C)c1=O,97.9% (inactive)
19,CN1C(=O)N(C)C2C1NN=c1s/c(=C\c3cccnc3)c(=O)n12 (stereo not given),58.1% (inactive)
20,CCc1ccccc1-n1[nH]c(C)c(C=N)c1=O,90.3% (inactive)
